Compound activity: PubChem BioAssay, National Center for Advancing Translational Sciences (NCATS)
HT1080 IDH1KD tx: qHTS for induction of synthetic lethality in tumor cells producing 2HG: qHTS for the HT-1080-IDH1KD cell line | Potency, µM (series often up to 46.1 µM), inactives show top-dose activity, negative = toxicity, actives largely listed as cytotoxic | HT-1080 IDH1 knockdown viability, ATP luminescence, 48 h | 2% of 360,000 active;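 also: potency is read from the fitted curve at half-maximal effect; 0% = DMSO wells and -100% = cell-free medium wells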
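CellTiter-Glo luminescence after 48 h compound exposure at 37 degrees C of IDH1-knockdown HT-1080 cells in 5% FBS RPMI. %Activity scaled between DMSO wells and cell-free media wells, with curves fitted and assigned curve classes.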
HT1080-NT tox: qHTS for induction of synthetic lethality in tumor cells producing 2HG: qHTS for the HT-1080-NT fibrosarcoma cell line; HT-1080-NT fibrosarcoma viability, CellTiter-Glo ATP luminescence, 48 h; Potency, µM (top dose mostly 46.1 µM), without a hit: top-dose activity, negative = less viability, usual class: cytotoxic; 1.6% of 360,000 active; AID 686970, 2013;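 also: NT is the 2HG producing partner of a matched IDH1 knockdown line; potency is read from the fitted curve at half-maximal effect; 0% = DMSO-treated cells and -100% = media-only wells without cells; nearly all actives have a fitted effect of over 55% in size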
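Luminescent CellTiter-Glo readout after 48 hours of compound exposure at 37 degrees C defined viability of HT-1080-NT cells. Activity was normalized to DMSO wells and cell-free media wells; concentration-response curves were fitted and assigned curve classes.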
12-LOX inh: Primary qHTS assay for inhibitors of human arachidonate 12S-lipoxygenase (ALOX12): Round 2. Polyunsaturated fatty acid lipoxygenase ALOX12 (Homo sapiens), P18054. purified 12hLO, xylenol orange hydroperoxide absorbance. Potency, µM (series often up to 108 µM), for the others: at the top dose activity change, negative = inhibition, hits mostly inhibitors. 1.1% of 580,000 active; also: potency is read from the fitted curve at half-maximal effect
Target sequence (P18054 whole entry, looked up): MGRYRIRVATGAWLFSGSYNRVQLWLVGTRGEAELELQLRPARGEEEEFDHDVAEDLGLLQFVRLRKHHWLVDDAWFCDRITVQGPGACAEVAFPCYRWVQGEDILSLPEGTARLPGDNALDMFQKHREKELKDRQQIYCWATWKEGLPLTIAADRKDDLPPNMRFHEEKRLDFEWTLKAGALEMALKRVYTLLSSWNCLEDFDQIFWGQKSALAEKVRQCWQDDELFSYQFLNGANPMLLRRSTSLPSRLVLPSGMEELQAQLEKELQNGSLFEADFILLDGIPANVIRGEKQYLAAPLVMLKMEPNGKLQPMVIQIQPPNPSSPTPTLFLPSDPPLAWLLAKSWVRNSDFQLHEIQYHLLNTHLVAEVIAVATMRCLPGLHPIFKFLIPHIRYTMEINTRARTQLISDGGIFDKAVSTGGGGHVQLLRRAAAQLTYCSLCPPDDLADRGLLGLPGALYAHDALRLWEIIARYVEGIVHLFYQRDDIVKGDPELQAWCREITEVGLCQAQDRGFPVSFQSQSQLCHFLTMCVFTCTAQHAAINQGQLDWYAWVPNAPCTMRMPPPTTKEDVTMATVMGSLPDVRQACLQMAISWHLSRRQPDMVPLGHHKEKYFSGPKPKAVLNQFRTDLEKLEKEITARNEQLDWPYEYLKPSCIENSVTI
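Purified human 12hLO at 150 nM in 25 mM Hepes, 0.01% Triton X-100, pH 7.0, preincubated 15 min at room temperature with compound. Reaction started with 40 uM arachidonic acid, 30 min at room temperature. Hydroperoxide measured by Fe-xylenol orange, 573/405 nm absorbance ratio.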
TDP1 cell noCPT: qHTS for Inhibitors of human tyrosyl-DNA phosphodiesterase 1 (TDP1): qHTS in cells in absence of CPT | DT40 Tdp1-/- hTDP1 cells, no CPT, ATP luminescence, 48 h | Potency, µM (titrated, usually from 46.2 µM), for inactives: at the top dose activity change, negative = growth inhibition, actives largely listed as inhibitors | 15% of 420,000 active | AID 686978, 2013; also: potency is read from the fitted curve at half-maximal effect; nearly all actives have a fitted effect of over 55% in size
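A cellular qHTS used chicken DT40 cells lacking endogenous Tdp1 but carrying stably transfected human TDP1. Compounds were applied without camptothecin, and cell growth kinetics were judged by ATP-dependent luminescence after ≥48 hr.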
IL-1B inflam inh: qHTS for Inhibitors of Inflammasome Signaling: IL-1-beta AlphaLISA Primary Screen. THP-1 LPS/ATP IL-1B secretion, AlphaLISA, 16 h; stronger effect = lower value. activity change, % at 57.5 µM. 4.7% of 360,000 active; in the data active = activity change below about -50%; inconclusive = mostly about -30% to -49%
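THP-1 cells pretreated 1 hr with compounds (up to 57.5 uM final), then stimulated with LPS (250 ng/mL final) plus ATP (1.25 mM final); secreted IL-1B measured by AlphaLISA after 16 hr, decreased signal indicating inhibition.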
TDP1 cell CPT: qHTS for Inhibitors of human tyrosyl-DNA phosphodiesterase 1 (TDP1): qHTS in cells in presence of CPT; chicken DT40 Tdp1-/-;hTDP1 cells + 20 nM CPT, ATP luminescence, 48 h; Potency, µM (highest dose often 46.2 µM), for the others: at the highest dose activity change, negative = growth inhibition, hits mostly inhibitors; 12% of 420,000 active; AID 686979, 2013; also: potency is read from the fitted curve at half-maximal effect; nearly all actives have a fitted effect of over 55% in size
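Chicken DT40 Tdp1-/- cells complemented with human TDP1, 400 cells/well, exposed to compounds plus 20 nM camptothecin for at least 48 h at 37 C; viability read as ATP content by CellTiter-Glo luminescence.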
* marks the source's active call; other numbers are inactive results; ? = inconclusive; · = not tested or not shown; [ ] = dose if it differs, or a comment. The entries come from a sample that favours hits as a whole. Unless noted, calls follow the shape of the dose curve; as a rule, active = well fitted curve in the direction sought with a large enough effect; inconclusive = small, poorly fitted or top-dose-only effect, or another doubt; inactive = no such curve, though single readings can be large; an effect the other way counts as inactive or inconclusive. Unless noted, % is scaled to controls: 0 for no effect and ±100 for the full control effect.

SMILES	HT1080 IDH1KD tx	HT1080-NT tox	12-LOX inh	TDP1 cell noCPT	IL-1B inflam inh	TDP1 cell CPT
COc1ccc(OC)c(CNS(=O)(=O)c2ccc(-c3coc(C)n3)cc2)c1	·	·	-4%	21µM*	·	?
O=C(NC(=O)c1ccccc1)Nc1ccc(-n2nc(C(F)(F)F)cc2C(F)(F)F)cc1	·	·	5%	1%	·	8%
Cc1ccc(C(=O)N/C(=C\c2ccc(-c3ccc(Cl)cc3)o2)C(=O)NCCCN(C)C)cc1	13µM*	29µM*	-28%	12µM*	-67*	12µM*
COc1ccc(OC)c(Nc2nc3ccccc3n3c(C)nnc23)c1	·	·	-9%	-5%	·	-3%
Cc1ccccc1-c1noc(-c2ccc(NCc3cccnc3)c([N+](=O)[O-])c2)n1	·	·	-11%	2.3µM*	·	4.1µM*
COc1ccc(N2CCN(Cc3cc(=O)oc4cc5c(cc34)CCCC5)CC2)cc1	7%	-18%	0%	13µM*	0	21µM*
Fc1ccc(NC(=S)N2CCN(c3cccc(C(F)(F)F)c3)CC2)cc1	-14%	-3%	?	13µM*	8	21µM*
Cc1ccc(Cc2c(-c3ccc(Cl)cc3)nc3ccc(Br)cn23)cc1	-16%	-11%	?	26µM*	43	16µM*
Oc1ccc(CN2CCCc3ccccc32)c2cccnc12	?	-28%	·	4.6µM*	34	3.7µM*
Cc1ccc(NC(=O)Nc2c(C)n(C)n(-c3ccccc3)c2=O)cc1C	18%	23%	3%	23µM*	13	16µM*
CCOc1ccc2[nH]cc(-c3csc(N)n3)c2c1	6%	-12%	10%	10µM*	-5	?
CCn1nc(C(=O)Nc2nc(-c3ccc(NC(C)=O)cc3)cs2)c2ccccc2c1=O	·	·	28%	·	·	·
C=CCOC(=O)C1=C(C)OC(N)=C(C#N)C1c1c(C)nn(-c2ccccc2)c1Cl (stereo not drawn)	-2%	1%	?	9.2µM*	-13	?
CC(C)N(Cc1ccc([N+](=O)[O-])cc1)c1ccccc1	·	·	20%	·	·	·
COc1cccc(CN2CCC(N3C(=O)C(OCC4CC4)C34CCCCC4)CC2)c1OC (stereo not drawn)	·	·	0%	·	·	·
Cc1ccc(S(=O)(=O)N2CC(C(=O)O)=CC[C@H]2c2ccc(Cl)cc2)cc1	-2%	8%	-10%	-16%	3	2%
O=C(CCCN1C(=O)/C(=C/c2ccccc2Cl)SC1=S)N1CCOCC1	-1%	-6%	1%	16µM*	?	?
CC(C)Oc1ccc(C(=O)NC2CCN(Cc3ccccc3)CC2)cc1	-12%	0%	39%	?	-84*	-33%
CC1=NN(c2ccc(F)cc2)C(=O)C1C(c1cccc(O)c1)c1c(C)[nH]n(-c2ccc(F)cc2)c1=O (stereo not drawn)	-19%	?	149%	?	47	?
CCCCOc1ccc(CN(CCO)CCO)cc1[N+](=O)[O-]	-6%	2%	-24%	-2%	-13	18µM*
Cc1cccc(CN(C(=O)c2ccco2)c2ccc(CC(=O)N(C)Cc3ccccc3)cc2)c1	·	·	-8%	·	·	·
CCCCN(Cc1cc2ccccc2[nH]c1=O)S(=O)(=O)c1ccc(Cl)cc1	·	·	-27%	·	·	·
O=C(Nc1nccs1)c1ccc2c(=O)n3c(nc2c1)CCCCC3	-24%	1%	23%	16µM*	0	?
COc1ccc(C(=O)n2nc(-c3ccc(C)cc3)nc2N)cc1	·	·	13%	·	·	·
COc1ccc(C2c3cc(OC)c(OC)cc3CCN2C(=O)c2ccccc2)cc1OC (stereo not drawn)	-29%	-23%	-8%	9.2µM*	-10	?
SMILES	HT1080 IDH1KD tx	HT1080-NT tox	12-LOX inh	TDP1 cell noCPT	IL-1B inflam inh	TDP1 cell CPT
COc1cc(C2Nc3cccc4cccc(c34)N2)cc(OC)c1O	?	?	410%	?	-90*	18µM*
CCOc1ccc2[nH]cc(C(=O)NCCc3ccccc3)c(=O)c2c1	-2%	-20%	22%	?	-54*	?
COC(=O)c1ccc(NC(=O)CC2C(=O)N(c3cccc(OC)c3)C(=O)N2Cc2cccs2)cc1 (stereo not drawn)	·	·	-10%	?	·	?
Cc1cc(C)c(N=Cc2c(O)n(-c3nccs3)c(=O)c3ccccc23)c(C)c1	-3%	4%	3%	16µM*	?	?
Cc1ccc(NC(=O)CCNC(=O)c2ccccc2)cc1S(=O)(=O)N1CCCCC1	·	·	2%	·	·	·
Cc1ccc(OCC(=O)Nc2ccc(O)c(-c3nc4ccccc4o3)c2)cc1	?	?	0%	?	-25	12µM*
COc1ccc(OCC(=O)N/N=C/c2ccc(OC)c(OC)c2C(=O)O)cc1	6%	9%	-4%	-2%	-4	-14%
CN(CCOc1ccc(Cl)cc1)C(=O)c1cccc(S(=O)(=O)N2CCN(Cc3ccccc3)CC2)c1	?	?	0%	21µM*	?	15µM*
CC(C)CCNC(=O)Nc1ccc2c(c1)N(C)C(=O)c1ccccc1S2	·	·	-2%	16µM*	·	15µM*
Cc1[nH]c2ccccc2c1N=Nc1cc(C(=O)O)cc(C(=O)O)c1	1%	-4%	58%	-24%	-4	-7%
C#CCSc1nc2sc3c(c2c(=O)n1C)CCC3	11%	11%	-6%	12%	-2	-2%
Nc1c2c(nc3ccccc13)CSCC2	7%	-3%	0%	?	-10	7%
Oc1ccc(/C=N/NC(=S)Nc2cccnc2)cc1	0%	20%	-15%	?	-25	-35%
O=C(COC(=O)/C=C/c1ccc(S(=O)(=O)N2CCOCC2)cc1)NCc1ccc(F)cc1	-12%	-13%	-13%	12µM*	0	3.7µM*
COc1ccc(NC(=O)C(C)Oc2cc(C)cc(C)c2)c2cccnc12 (stereo not drawn)	·	·	19%	·	·	·
Cc1ncsc1CN1CCCN(S(=O)(=O)c2ccccc2)CCC(=O)NCC1	·	·	73%	·	·	·
CCOc1ccc(NC(=O)c2ccc3c(=O)n4c(nc3c2)CCCCC4)cc1	0%	11%	1%	?	24	?
Cc1ccc(-n2ncc3c(=O)[nH]c(SCC(=O)N4CC(=O)Nc5ccccc54)nc32)cc1	-16%	-4%	22%	-8%	26	-10%
Cc1cc(C)c(C(=O)COC(=O)c2cccc(C)c2C)cc1C	·	·	-10%	·	·	·
